Assay results published in the supplement of paper PMC8728848.
The full list was thinned out, with the strongest signals kept by preference.

How the values were obtained:
Experiment in all cases: glycan array binding signal (z-score within array); higher = stronger binding
Conditions in all cases: glycan notation: IUPAC condensed, linker removed
Fuc(a1-2)Gal(b1-3)GalNAc = target: Fuc(a1-2)Gal(b1-3)GalNAc
How it was run: (§1)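 From the Consortium for Functional Glycomics database, 3228 arrays were curated, keeping only those whose protein sequence was available. Binding is given as a within-array Z-score averaged across arrays sharing a protein sequence and across linkers. Negative Z-scores can be read as non-binding.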

[1] = target: Fuc(a1-2)Gal(b1-3)GalNAc(a1-3)[Fuc(a1-2)]Gal(b1-4)GlcNAc
How it was run: as §1

[2] = target: Fuc(a1-2)Gal(b1-3)GalNAc(b1-3)Gal(a1-4)Gal(b1-4)Glc
How it was run: as §1

[3] = target: Fuc(a1-2)Gal(b1-3)GlcNAc(b1-2)Man(a1-3)[Fuc(a1-2)Gal(b1-3)GlcNAc(b1-2)Man(a1-6)]Man(b1-4)GlcNAc(b1-4)GlcNAc
How it was run: as §1

[4] = target: Fuc(a1-2)Gal(b1-3)GlcNAc(b1-3)Gal(b1-4)Glc
How it was run: as §1

[5] = target: Fuc(a1-2)Gal(b1-3)GlcNAc(b1-3)GalNAc
How it was run: as §1

[6] = target: Fuc(a1-2)Gal(b1-3)[Fuc(a1-4)]GlcNAc(b1-2)Man(a1-3)[Fuc(a1-2)Gal(b1-3)[Fuc(a1-4)]GlcNAc(b1-2)Man(a1-3)]Man(b1-4)GlcNAc(b1-4)GlcNAc
How it was run: as §1

[7] = target: Fuc(a1-2)Gal(b1-4)[Fuc(a1-3)]GlcNAc(b1-2)[Fuc(a1-2)Gal(b1-4)[Fuc(a1-3)]GlcNAc(b1-4)]Man(a1-3)[Fuc(a1-2)Gal(b1-4)[Fuc(a1-3)]GlcNAc(b1-2)Man(a1-6)]Man(b1-4)GlcNAc(b1-4)GlcNAc
How it was run: as §1

Fuc(a1-2)Gal6S(b1-4)Glc = target: Fuc(a1-2)Gal6S(b1-4)Glc
How it was run: as §1

[8] = target: Fuc(a1-2)Gal6S(b1-4)Glc6S
How it was run: as §1

[9] = target: Fuc(a1-2)[Gal(a1-3)]Gal(b1-3)GalNAc(b1-3)Gal(a1-4)Gal(b1-4)Glc
How it was run: as §1

[10] = target: Fuc(a1-2)[Gal(a1-3)]Gal(b1-4)GlcNAc(b1-2)Man(a1-3)[Fuc(a1-2)[Gal(a1-3)]Gal(b1-4)GlcNAc(b1-2)Man(a1-6)]Man(b1-4)GlcNAc(b1-4)GlcNAc
How it was run: as §1

[11] = target: Fuc(a1-2)[GalNAc(a1-3)]Gal(b1-3)GlcNAc(b1-6)GalNAc
How it was run: as §1

[12] = target: Fuc(a1-2)[GalNAc(a1-3)]Gal(b1-4)GlcNAc(b1-3)Gal(b1-4)GlcNAc
How it was run: as §1

[13] = target: Fuc(a1-2)[GalNAc(a1-3)]Gal(b1-4)GlcNAc(b1-3)Gal(b1-4)GlcNAc(b1-3)Gal(b1-4)GlcNAc
How it was run: as §1

[14] = target: Fuc(a1-2)[GalNAc(a1-3)]Gal(b1-4)GlcNAc(b1-6)GalNAc
How it was run: as §1

[15] = target: Fuc(a1-2)[GalNAc(a1-3)]Gal(b1-4)[Fuc(a1-3)]GlcNAc
How it was run: as §1

Fuc(a1-3)GlcNAc = target: Fuc(a1-3)GlcNAc
How it was run: as §1

Gal(a1-3)Gal(b1-3)GlcNAc = target: Gal(a1-3)Gal(b1-3)GlcNAc
How it was run: as §1

[16] = target: Gal(a1-3)Gal(b1-3)GlcNAc(b1-6)GalNAc
How it was run: as §1

Gal(a1-3)Gal(b1-4)GlcNAc = target: Gal(a1-3)Gal(b1-4)GlcNAc
How it was run: as §1

Gal(b1-2)Gal = target: Gal(b1-2)Gal
How it was run: as §1

[17] = target: Gal(b1-3)GalNAc(a1-3)[Fuc(a1-2)]Gal(b1-4)GlcNAc
How it was run: as §1

[18] = target: Gal(b1-3)GlcNAc(b1-3)Gal(b1-4)GlcNAc
How it was run: as §1

[19] = target: Gal(b1-3)GlcNAc(b1-6)GalNAc
How it was run: as §1

Gal(b1-3)GlcNAc6S = target: Gal(b1-3)GlcNAc6S
How it was run: as §1

[20] = target: Gal(b1-3)[Fuc(a1-4)]GlcNAc(b1-2)Man
How it was run: as §1

[21] = target: Gal(b1-3)[Fuc(a1-4)]GlcNAc(b1-2)Man(a1-3)[Gal(b1-3)[Fuc(a1-4)]GlcNAc(b1-2)Man(a1-6)]Man(b1-4)GlcNAc(b1-4)[Fuc(a1-6)]GlcNAc
How it was run: as §1

[22] = target: Gal(b1-3)[GlcNAc(b1-6)]GalNAc
How it was run: as §1

[23] = target: Gal(b1-4)GlcNAc(b1-2)[Gal(b1-4)GlcNAc(b1-6)]Man(a1-6)[Gal(b1-4)GlcNAc(b1-2)Man(a1-3)]Man(b1-4)GlcNAc(b1-4)[Fuc(a1-6)]GlcNAc
How it was run: as §1

[24] = target: Gal(b1-4)GlcNAc(b1-3)Gal(b1-4)GlcNAc(b1-3)Gal(b1-4)GlcNAc(b1-3)Gal(b1-4)GlcNAc(b1-3)Gal(b1-4)GlcNAc(b1-2)Man(a1-3)[Gal(b1-4)GlcNAc(b1-3)Gal(b1-4)GlcNAc(b1-3)Gal(b1-4)GlcNAc(b1-3)Gal(b1-4)GlcNAc(b1-3)Gal(b1-4)GlcNAc(b1-2)Man(a1-6)]Man(b1-4)GlcNAc(b1-4)GlcNAc
How it was run: as §1

B1: Clec12b (Mus musculus), Q149M0 (protein)
chain: MSDEVTYATLMLQDSARVRGNQDGNNLRKEGHPAQSSLWRGAALSLMTLCLVLVTGLVTLATMFLQVSNDINSDSEKLSQLQKSIHPQQDNLSESLNSSRKSLTEESLQSQISALLERQEQMATKLCKEFLIHASDHKCNPCPKTWQWYGNSCYYFSINEEKSWSDSRKDCIDKNATLVKIDSTEERDLLQSQLSLTFSFFWLGLSWNSSGRNWLWEDGSFPPPTLFSDKELASFNGSRDCAYFERGNIYASRCSAEIPWICEKTASLVKTEDLD
- glycan array binding signal (z-score) (Fuc(a1-2)Gal(b1-3)GalNAc): -0.451
- glycan array binding signal (z-score) [1]: 0.211
- glycan array binding signal (z-score) [2]: -0.395
- glycan array binding signal (z-score) [3]: 2.66
- glycan array binding signal (z-score) [4]: 3.25
- glycan array binding signal (z-score) [5]: -0.484
- glycan array binding signal (z-score) [6]: 2.58
- glycan array binding signal (z-score) [7]: 2.82
- glycan array binding signal (z-score) (Fuc(a1-2)Gal6S(b1-4)Glc): 0.808
- glycan array binding signal (z-score) [8]: -0.568
- glycan array binding signal (z-score) [9]: -0.052
- glycan array binding signal (z-score) [10]: 0.853
- glycan array binding signal (z-score) [11]: 4.57
- glycan array binding signal (z-score) [12]: -0.749
- glycan array binding signal (z-score) [13]: -0.115
- glycan array binding signal (z-score) [14]: 0.308
- glycan array binding signal (z-score) [15]: -0.288
- glycan array binding signal (z-score) (Fuc(a1-3)GlcNAc): -0.323
- glycan array binding signal (z-score) (Gal(a1-3)Gal(b1-3)GlcNAc): 5.35
- glycan array binding signal (z-score) [16]: -0.324
- glycan array binding signal (z-score) (Gal(a1-3)Gal(b1-4)GlcNAc): 0.53
- glycan array binding signal (z-score) (Gal(b1-2)Gal): 2.74
- glycan array binding signal (z-score) [17]: -0.587
- glycan array binding signal (z-score) [18]: -0.41
- glycan array binding signal (z-score) [19]: -0.588
- glycan array binding signal (z-score) (Gal(b1-3)GlcNAc6S): 0.486
- glycan array binding signal (z-score) [20]: 0.927
- glycan array binding signal (z-score) [21]: 3.71
- glycan array binding signal (z-score) [22]: -0.137
- glycan array binding signal (z-score) [23]: 0.226
- glycan array binding signal (z-score) [24]: 0.028
